# PINK1 modulator – changes PINK1 expression | Potency, µM (top dose mostly 76.6 µM), for inactives: at the top dose activation (PINK1 increase), most hits filed as activators | 410,000 compounds, 0.2% hits | PINK1 immunofluorescence, high-content cytometry, 24 h | AID 624263; active means well fitted activation curve with a large enough effect; inconclusive means small, poorly fitted or top-dose-only effect; cell line not stated here; further: % of control where 0% means no effect; nearly all actives have a fitted effect of over 65% in size
#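 Measures PINK1 amount and localization on or inside mitochondria by immunofluorescence. Stable cells get compounds at 5 concentrations for 24 hours before fixation and staining; CCCP controls included.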
# KB-3-1 cytotox – kills parental KB-3-1 adenocarcinoma cells | 400,000 compounds, 1.4% hits | AID 1347075 | KB-3-1 viability, CellTiter-Glo ATP luminescence, 72 h | Potency, µM (top dose mostly 46.1 µM), hits mostly cytotoxic; further: on the % scale 0 is the no-effect control and ±100 the full control effect; nearly all actives have a fitted effect of over 60% in size
#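 KB-3-1 parental drug-naive adenocarcinoma cells in DMEM/10% FBS, incubated 72 h at 37 C with pin-transferred compounds across a concentration series. Viability by CellTiter-Glo luminescence; concentration-response curves fitted after normalization.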
# MCF10A rereplic – DNA re-replication induction in MCF 10a cells; MCF 10A DNA re-replication, Hoechst nuclear intensity, 48 h; Potency, µM (series often up to 46.1 µM), for the others: at the top dose activity, positive = re-replication, usual class: activators; 350,000 compounds, 2.9% hits; AID 624296; further: % of control where 0% means no effect; nearly all actives have a fitted effect of over 50% in size
# KB-V1 cytotox – KB-V1 MDR subline cytotoxicity; KB-V1 MDR cells viability, CellTiter-Glo, 72 h; Potency, µM (top dose mostly 46.1 µM), usual class: cytotoxic; 400,000 compounds, 3.4% hits; AID 1347076; further: on the % scale 0 is the no-effect control and ±100 the full control effect; nearly all actives have a fitted effect of over 60% in size
#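 KB-V1 MDR subline cells in DMEM (phenol-red free, 10% FBS) exposed to compounds in qHTS concentration series for 72 h at 37 degrees C. Viability read by CellTiter-Glo luminescence; concentration-effect curves fitted after normalization and correction.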
# SW480 rereplic – DNA re-replication induction in SW480 cells; Potency, µM (top dose mostly 46.1 µM), for the others: at the highest dose re-replication activation, most hits filed as activators; SW480 DNA re-replication, Hoechst DNA content imaging, 48 h; 340,000 compounds, 1.8% hits; further: % of control where 0% means no effect; nearly all actives have a fitted effect of over 55% in size
#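 250 cells/well; 23 nL cpd via pin tool; 48 hr, 37 C, 5% CO2; Hoechst 40 min; imager read of total nuclear intensity, ex 405/em 500-530 nm.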
# An asterisk follows results filed as active; i = inactive; ? = inconclusive; . = not tested or not shown; ! = a repeat was not active; [ ] = dose if it differs, or a comment. Rows were chosen to be rich in hits. Some 6.7% of all compounds tested hit in one or more screens of this group. Unless noted, the call rests on the fitted dose curve; in most records, active means well fitted curve in the direction sought with a large enough effect; inconclusive means small, poorly fitted or top-dose-only effect, or another doubt; inactive means no such curve, though single readings can be large; an effect the other way counts as inactive or inconclusive. Potency means the concentration at half of the fitted maximal effect.
SMILES,PINK1 modulator,KB-3-1 cytotox,MCF10A rereplic,KB-V1 cytotox,SW480 rereplic
COc1cc(OC)c(/C=C/c2cc(/C=C/c3c(OC)cc(OC)cc3OC)[n+](C)c3ccccc23)c(OC)c1,40µM*,23µM*,.,i,.
Cc1oc(-c2ccc(Cl)cc2)cc1C(=O)N1CCC1(C)C(=O)O (configuration not stated),0%,i,.,i,.
COC(=O)c1ccc(-c2sc3nc(N4CCOCC4)c4c(c3c2N)CC(C)(C)OC4)o1,11%,i,?,i,0.71µM*
Cc1cccc(N2C(=O)C(CC(=O)Nc3ccc(F)cc3)N(C3CCCC3)C2=O)c1 (configuration not stated),7%,.,.,.,.
COc1ccccc1-n1c(SCC(=O)c2ccc(O)cc2O)nc2cc([N+](=O)[O-])ccc21,?,i,?,16µM*,-6%
CC(=O)N1CCCC(C)(C(=O)Nc2ccc3oc(C)nc3c2)C1 (configuration not stated),3%,i,.,i,.
COc1cc2c(cc1NC(=O)CSCC(=O)O)oc1ccccc12,-1%,i,3%,i,1%[9.22 µM]
COc1ccccc1NC(=O)c1ccccc1NC(=O)c1ccccc1,1%,i,.,i,.
COCCNC(=O)C(OC(=O)CC1Sc2ccccc2NC1=O)c1ccncc1 (configuration not stated),1%[38.3 µM],i,4.6µM*,i,3.7µM*
CCN(CC)S(=O)(=O)c1cccc(C(=O)Nc2ccc(Cl)cn2)c1,-3%,?,21%,12µM*,4%
COc1ccc(Nc2nc(N)nc(N)c2S(=O)(=O)c2ccccc2)cc1,0%,i,.,?,.
C=CCc1c(C)nc(C)nc1N/N=C/c1ccccc1O,1%,i,19%,7.3µM*,12µM*
COc1ccc(-c2nc3cnc(N4CCOCC4)nc3n(CCC#N)c2=O)cc1,13%,.,.,.,.
COc1ccccc1-c1nc(NCc2cnc(C)cn2)c2ccccc2n1,1%,.,.,.,.
FC1(F)Oc2ccc(-c3ccc4ncnc(NCc5cccs5)c4c3)cc2O1,.,?,.,i,.
CCN(CC)Cc1c(O)c(Cl)cc2c(C)cc(=O)oc12,3%,i,?,i,1%
c1c[nH]c(C2CCN(c3ncc(-c4ccc5c(c4)OCCCO5)s3)CC2)n1,.,i,.,i,.
COCCN1C[C@@H](CO)O[C@@H](n2cnc3c(NCc4ccc(F)cc4)ncnc32)C1,1%,i,.,i,.
O=C(O)c1ccccc1C(=O)N1CCN(Cc2ccc3c(c2)OCO3)CC1,-2%,i,7%,i,3%
COC(=O)c1ccccc1NC(=O)c1nc(-c2ccc(C)cc2)n2c1CCCCC2,-1%,?,.,15µM*,.
COc1ccc(-c2ccc3ncnc(NCCc4cnc[nH]4)c3c2)cc1OC,.,?,.,i,.
CCN(CC)S(=O)(=O)c1cc(NC(=O)c2cc([N+](=O)[O-])ccc2N2CCOCC2)ccc1C,-1%,?,-3%,?,6%
Cc1ccccc1Nc1nc(N)nc(CSc2nc3ccccc3c(=O)n2CCCO)n1,-2%[38.3 µM],i,-4%,i,4%
O=C(COC(=O)c1ccccc1)Nc1ncc([N+](=O)[O-])s1,1%,i,1%,i,-2%
COc1ccc(SC[C@H](C)CN2CC[C@H](C(C)(C)C)CCC2=O)cc1,0%,?,?,15µM*!,1%
SMILES,PINK1 modulator,KB-3-1 cytotox,MCF10A rereplic,KB-V1 cytotox,SW480 rereplic
O=C(O)CCCc1ccc2c(c1)CCc1ccccc1-2,-1%,2.9µM*,-5%,2.1µM*,-4%
CCC(=O)N1CCC1(C)C(=O)NS(=O)(=O)c1cccc(C#N)c1 (configuration not stated),1%,i,.,i,.
COc1cc2c(cc1OC)C(c1ccc(C(F)(F)F)cc1)CC(=O)N2 (configuration not stated),2%,i,16%,i,-3%
CN1C(=O)C(O)(CC(=O)c2ccccn2)c2cc(Br)ccc21 (configuration not stated),5%,?,?,7.3µM*,?
Cc1cc(C)c(NC(=O)Cn2c(=O)n(CCC(=O)NCc3ccc4c(c3)OCO4)c(=O)c3ccccc32)c(C)c1,-1%,i,.,i,.
C=C1c2nc3ccccc3n2C=C(c2ccc(C)cc2)N1c1ccccc1,7%,16µM*,4.6µM*,?,?
CCC(=NNC(=O)c1ccc2c(c1)nc(C)n2CC)c1cc(F)ccc1O,-5%,?,10%,2.3µM*,?
CC(C)Oc1ccc(CNC(=O)C2CCN(c3nc4ccccc4nc3C(F)(F)F)CC2)cc1,9%,?,.,?,.
CCOC(=O)C(C(=O)OCC)c1cc(Br)c2noc3c2c1C(=O)c1ccccc1-3,1%,5.2µM*,?,?,?
Cc1ccc(S(=O)(=O)NCc2ccc(N3CCN(C(=O)OC(C)(C)C)CC3)cc2)cc1,1%,?,7%,?,-5%
O=C(Nc1ccc(N2CCOCC2)cc1)Nc1ccc(Cl)c(Cl)c1,10%[38.3 µM],?,-5%,18µM*,0%
O=C(/C=C/c1ccc(Br)cc1)N1CCN(c2cccc(C(F)(F)F)c2)CC1,20%,?,13µM*,?,9%
CCOC(=O)c1ccc(Nc2nc(-c3cccnc3)nc3ccccc23)cc1,-2%,i,18µM*,i,?
Cc1ccc(SCC(=O)OCC(=O)N(C)C2CCS(=O)(=O)C2)cc1C (configuration not stated),-1%,i,4%,i,-1%
CC1(C)N=C(N)N=C(N)N1CCCCc1ccccc1,-1%,1.5µM*,18%,i,-9%
CCCNC(=O)C1(C)CCCN(C(=O)c2ccccc2OC(F)(F)F)C1 (configuration not stated),-1%,i,.,i,.
COc1ccc(C(=O)c2ccc(Br)cc2)c2ccccc12,6%,?,7.3µM*,18µM*,-2%
CCn1c(CC(=O)Nc2ccc(C)cc2)nnc1SCC(=O)N1CCN(c2ccccc2)CC1,0%,i,5%,i,3%
CCN(CC)c1ccc(/C=N/NC(=O)OC)c(O)c1,9%,i,-1%,?,8%
CC(=O)NC(Cc1cccc(C)c1)C(=O)NC1CCN(c2ncccc2[N+](=O)[O-])CC1 (configuration not stated),1%,i,-4%,15µM*,-3%
CN(C)S(=O)(=O)c1cccc(NC(=O)COc2ccc(S(=O)(=O)N3CCOCC3)cc2Cl)c1,5%,i,-1%,i,-7%
CCCCn1c(CCl)nc2cc(S(=O)(=O)N3CCOCC3)ccc21,-2%,?,?,?,13µM*
COc1ccc(C(=O)N2CCCC(CCC(=O)N3CCN(c4ccccn4)CC3)C2)cc1 (configuration not stated),-1%,i,-9%,13µM*,-26%
